The source of these data is PubChem BioAssay (EPA / NIEHS).

The source made the active and inactive calls. How the source made its calls: active means hit-call score of the fitted dose curve at least 0.9, where 1 is the maximum; inactive means score below 0.9.

Assay [1] can be described thus: ATG_GLI_CIS: Attagene CIS-FACTORIAL HepG2 Assay for human Zinc Finger Protein GLI1 (AID 2282945). Conditions: HepG2, Attagene cis-factorial reporter mRNA, GLI element; actives raise or lower the signal. The gist of the method:
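Bidirectional curve fits relative to DMSO, using reporter mRNA levels from RT-PCR plus capillary electrophoresis. Cells were HepG2 transiently carrying cis-regulated reporter constructs, harvested 24 h after dosing.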

Assay [2] is described as follows: ATG_GRE_CIS: Attagene CIS-FACTORIAL HepG2 Assay for human Glucocorticoid Response Elements (GRE) (AID 2282947). Conditions: HepG2 GRE cis-reporter, Attagene multiplex mRNA; actives raise or lower the signal. An outline of the steps:
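Multiplexed cis-reporter mRNA induction, HepG2, 24 h post-dose. RT-PCR, FAM-labelled, HpaI-digested amplicons by CE. Bidirectional fit vs DMSO.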

Assay [3] is described as follows: ATG_ISRE_CIS: Attagene CIS-FACTORIAL HepG2 Assay for human Interferon Regulatory Factor 1 (IRF1) binding to an Interferon-Stimulated Response Element (ISRE) (AID 2282948). Conditions: HepG2 ISRE cis-reporter (Attagene), mRNA transcription readout; actives raise or lower the signal. The gist of the method:
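Read-out: fluorescent RT-PCR products resolved by capillary electrophoresis, reporting endogenous transcription factor activity via ISRE-driven reporter mRNA in transfected HepG2 cells dosed for 24 h; gain or loss fitted relative to DMSO.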

Assay [4] is described as follows: ATG_M_32_CIS: Attagene CIS-FACTORIAL HepG2 Assay for M32 Transcription Factor (Internal Marker) (AID 2282949).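 Further: background control marker of the multiplexed CIS panel rather than a real target.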 Particulars: HepG2 Attagene cis-factorial M32 reporter, mRNA; actives raise or lower the signal. An outline of the steps:
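Using DMSO as baseline, bidirectional curve fits were applied to reporter mRNA signals. These came from transiently transfected HepG2 cells exposed for 24 h, with RNA analysed by RT-PCR, FAM primer extension, HpaI digestion and CE.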

Assay [5] is described as follows: ATG_M_06_CIS: Attagene CIS-FACTORIAL HepG2 Assay for M06 Transcription Factor (Internal Marker) (AID 2282950). Particulars: HepG2 Attagene CIS-FACTORIAL M06 internal marker reporter; actives raise or lower the signal. The gist of the method: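 Steps: transfect HepG2 with multiplexed cis-element reporter constructs; dose chemical 24 h; extract RNA with DNase treatment; reverse-transcribe, PCR-amplify, 6-FAM label, HpaI digest; separate fragments by capillary electrophoresis. Activity fitted both directions versus DMSO.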

The target of assay [6] is Hepatocyte nuclear factor 6 (Homo sapiens) (UniProt Q9UBC0). The assay can be described thus: ATG_HNF6_CIS: Attagene CIS-FACTORIAL HepG2 Assay for human Hepatocyte Nuclear Factor 6 (HNF6) (AID 2282952). Conditions: HepG2 Attagene cis-factorial HNF6 reporter transcription; actives raise or lower the signal. The gist of the method: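 Using cis-element reporters in HepG2 liver cells, the assay tracks endogenous factor-driven transcription 24 h post-dosing. Signal comes from 6-FAM-labelled, HpaI-digested RT-PCR fragments, with gain or loss scored against DMSO.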

The target of assay [7] is Heat shock factor protein 1 (Homo sapiens) (UniProt Q00613). The assay can be described thus: ATG_HSE_CIS: Attagene CIS-FACTORIAL HepG2 Assay for human Heat Shock Transcription Factor 1 (HSE) (AID 2282953). Particulars: HepG2 HSE cis-reporter, Attagene RNA transcription; actives raise or lower the signal. An outline of the steps:
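Cells were transfected with cis-element-driven reporter constructs, dosed for 24 h, then total RNA was reverse-transcribed and reporter cDNA amplified, FAM-labelled and digested with HpaI. Fragments were resolved by capillary electrophoresis; gain or loss was fitted against DMSO.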

Assay [8] in a line: ATG_MRE_CIS: Attagene CIS-FACTORIAL HepG2 Assay for human Metal Responsive Element (MRE) (AID 2282954). Particulars: HepG2 MRE cis-reporter transcription, Attagene multiplex; actives raise or lower the signal. An outline of the steps: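 Multiplexed cis-reporter assay in human HepG2 liver cells, 24 h incubation with test chemical. Reporter transcripts measured by RT-PCR and capillary electrophoresis; values from bidirectional curve fitting versus DMSO.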

Assay [9] deals with Paired box protein Pax-6 (Homo sapiens) (UniProt P26367). The assay can be described thus: ATG_Pax6_CIS: Attagene CIS-FACTORIAL HepG2 Assay for human Paired Box 6 (PAX6) (AID 2282956). Conditions: HepG2 CIS-FACTORIAL PAX6 reporter transcription, RNA readout; actives raise or lower the signal. The gist of the method:
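Readout: reporter transcript fluorescence after RT-PCR and capillary electrophoresis. Cells: HepG2, transiently transfected with cis-regulated MRTUs. Exposure 24 h. Gain or loss of signal fitted bidirectionally relative to DMSO.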

A short description of assay [10]: ATG_PXRE_CIS: Attagene CIS-FACTORIAL HepG2 Assay for human Pregnane X Receptor Element (PXRE) (AID 2282957). Particulars: HepG2 Attagene CIS-FACTORIAL PXRE reporter, mRNA; actives raise or lower the signal. The gist of the method:
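Using HepG2 transfected with multiple reporter transcription units, endogenous factor-driven transcription was scored as reporter mRNA after 24 h exposure.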

Assay [11] can be described thus: ATG_PPRE_CIS: Attagene CIS-FACTORIAL HepG2 Assay for human Peroxisome Proliferator-activated Response Element (PPRE) (AID 2282958). Conditions: HepG2 PPRE cis-element reporter, Attagene transcription factor profiling; actives raise or lower the signal. The gist of the method:
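Transcript-level reporter induction in transfected HepG2 cells after 24 h chemical exposure, quantified by fluorescence from RT-PCR products separated by capillary electrophoresis.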

Assay [12] in a line: ATG_Sox_CIS: Attagene CIS-FACTORIAL HepG2 Assay for human SRY-box transcription factor (SOX) (AID 2282960). Conditions: HepG2 Attagene cis-factorial SOX reporter, mRNA; actives raise or lower the signal. The gist of the method: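 Cells were transfected with reporter constructs under cis-regulatory promoters, then exposed to chemicals for 24 h. Reporter transcripts were quantified by fluorescence after RT-PCR and capillary electrophoresis; activity was fitted in both directions against DMSO.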

Assay [13] deals with Transcription factor Sp1 (Homo sapiens) (UniProt P08047). The assay can be described thus: ATG_Sp1_CIS: Attagene CIS-FACTORIAL HepG2 Assay for human Specificity Protein 1 (Sp1) (AID 2282961). Particulars: HepG2 Sp1 cis-reporter transcription, actives raise or lower the signal. The gist of the method:
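Measures mRNA induction of an Sp1-linked reporter in HepG2 cells 24 h post-dosing. Multiplexed reporters read by RT-PCR and capillary electrophoresis; DMSO serves as negative control and baseline.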

Assay [14] in a line: ATG_SREBP_CIS: Attagene CIS-FACTORIAL HepG2 Assay for human Sterol Regulatory Element Binding (SREBP) (AID 2282962). Particulars: HepG2 Attagene cis-factorial SREBP reporter, mRNA; actives raise or lower the signal. The gist of the method: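 Readout: fluorescent reporter-transcript peaks resolved by capillary electrophoresis after RT-PCR. Cells were human HepG2 carrying transfected cis-promoter reporter constructs, dosed for 24 h. Gain or loss of signal was fitted against DMSO controls.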

Assay [15] concerns the target Signal transducer and activator of transcription 3 (Homo sapiens) (UniProt P40763). The assay can be described thus: ATG_STAT3_CIS: Attagene CIS-FACTORIAL HepG2 Assay for human Signal Transducer and Activator of Transcription 3 (STAT3) (AID 2282963). Conditions: HepG2, Attagene cis-factorial STAT3 reporter transcription; actives raise or lower the signal. An outline of the steps:
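Cis-factorial format: endogenous transcription factors in HepG2 drive transfected reporter units. After 24 h treatment, reporter RNA was reverse-transcribed, amplified, FAM-labelled and HpaI-digested before CE analysis; activity scored in both directions against DMSO.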

Assay [16] is described as follows: ATG_TA_CIS: Attagene CIS-FACTORIAL HepG2 Assay for human TA Basal Promoter (AID 2282964). Particulars: HepG2 Attagene CIS-factorial TA basal promoter reporter; actives raise or lower the signal. An outline of the steps: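 Steps: transfect HepG2 with MRTUs; dose 24 h; isolate RNA, DNase-treat, reverse-transcribe; PCR and FAM-label reporter cDNA; digest with HpaI 2h at 37 C; run capillary electrophoresis. Activity fitted both directions against DMSO.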

Assay [17] is described as follows: ATG_RORE_CIS: Attagene CIS-FACTORIAL HepG2 Assay for human RAR-related Orphan Receptor Element (RORE) (AID 2282959). Conditions: HepG2 Attagene cis-factorial RORE reporter, mRNA; actives raise or lower the signal. An outline of the steps:
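Multiplexed reporter assay measuring mRNA induction from a cis promoter element in transiently transfected HepG2 cells after 24 h treatment. Detection via RT-PCR and capillary electrophoresis fluorescence; DMSO serves as baseline.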

Assay [18] has as its target Hypoxia-inducible factor 1-alpha (Homo sapiens) (UniProt Q16665). The assay can be described thus: ATG_HIF1a_CIS: Attagene CIS-FACTORIAL HepG2 Assay for human Hypoxia Inducible Factor 1 (HIF1A) (AID 2282951). Particulars: HepG2 Attagene cis-factorial HIF1a reporter transcription; actives raise or lower the signal. An outline of the steps: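 HepG2, transient cis-reporter library, 24 h dosing. RNA → RT (oligo dT) → PCR → 6-FAM primer extension → HpaI → CE. Bidirectional curve fit vs DMSO.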

Assay [19] is described as follows: ATG_PBREM_CIS: Attagene CIS-FACTORIAL HepG2 Assay for human Phenobarbital-responsive Enhancer Module (PBREM) (AID 2282955). Conditions: HepG2 PBREM cis-reporter, Attagene multiplexed transcription; actives raise or lower the signal. An outline of the steps: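 HepG2, transient MRTU transfection, 24 h dosing; RNA → oligo(dT) RT → PCR → 6-FAM extension → HpaI → CE. Bidirectional fit vs DMSO.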

Heat shock factor protein 1 (Homo sapiens), sequence (Q00613 whole entry, looked up, the tested form may be a part): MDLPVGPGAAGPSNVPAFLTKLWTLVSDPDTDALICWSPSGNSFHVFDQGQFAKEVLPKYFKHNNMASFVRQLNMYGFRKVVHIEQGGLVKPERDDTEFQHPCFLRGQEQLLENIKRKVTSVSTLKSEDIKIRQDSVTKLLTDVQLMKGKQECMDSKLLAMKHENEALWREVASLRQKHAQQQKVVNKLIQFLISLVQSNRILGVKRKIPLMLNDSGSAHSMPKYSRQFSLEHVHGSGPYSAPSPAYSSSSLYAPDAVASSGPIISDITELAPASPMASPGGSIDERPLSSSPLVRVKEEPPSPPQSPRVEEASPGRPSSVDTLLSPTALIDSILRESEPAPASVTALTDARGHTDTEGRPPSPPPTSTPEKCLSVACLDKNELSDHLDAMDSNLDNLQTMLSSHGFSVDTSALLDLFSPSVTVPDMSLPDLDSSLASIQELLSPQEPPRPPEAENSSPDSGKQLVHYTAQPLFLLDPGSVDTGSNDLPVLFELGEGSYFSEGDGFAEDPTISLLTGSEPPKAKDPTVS
Paired box protein Pax-6 (Homo sapiens), sequence (P26367 whole entry, looked up): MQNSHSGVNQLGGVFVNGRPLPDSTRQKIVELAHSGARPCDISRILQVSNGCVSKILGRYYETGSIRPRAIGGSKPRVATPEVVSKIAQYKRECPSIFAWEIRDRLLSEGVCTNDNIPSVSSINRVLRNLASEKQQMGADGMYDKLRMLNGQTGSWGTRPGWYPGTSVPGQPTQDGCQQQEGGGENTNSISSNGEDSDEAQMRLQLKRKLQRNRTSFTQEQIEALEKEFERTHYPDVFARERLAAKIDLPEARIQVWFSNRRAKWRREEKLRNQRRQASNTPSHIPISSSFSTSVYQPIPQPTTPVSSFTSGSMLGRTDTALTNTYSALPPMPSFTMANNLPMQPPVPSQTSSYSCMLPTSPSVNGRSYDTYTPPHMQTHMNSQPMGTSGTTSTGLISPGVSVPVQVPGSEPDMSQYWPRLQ
Hepatocyte nuclear factor 6 (Homo sapiens), sequence (Q9UBC0 whole entry, looked up, the tested form may be a part): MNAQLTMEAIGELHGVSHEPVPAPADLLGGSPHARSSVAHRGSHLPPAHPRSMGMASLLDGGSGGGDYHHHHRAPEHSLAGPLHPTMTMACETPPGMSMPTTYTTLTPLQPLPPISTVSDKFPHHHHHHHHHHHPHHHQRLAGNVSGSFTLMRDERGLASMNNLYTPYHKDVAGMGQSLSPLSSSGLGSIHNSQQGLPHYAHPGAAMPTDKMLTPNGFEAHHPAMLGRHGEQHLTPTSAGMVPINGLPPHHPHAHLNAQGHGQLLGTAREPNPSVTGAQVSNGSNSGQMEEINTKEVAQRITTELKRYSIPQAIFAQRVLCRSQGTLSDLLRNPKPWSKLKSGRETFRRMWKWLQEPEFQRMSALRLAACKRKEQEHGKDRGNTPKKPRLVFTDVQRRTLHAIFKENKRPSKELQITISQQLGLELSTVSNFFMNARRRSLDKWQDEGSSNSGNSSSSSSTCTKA
Transcription factor Sp1 (Homo sapiens), sequence (P08047 whole entry, looked up): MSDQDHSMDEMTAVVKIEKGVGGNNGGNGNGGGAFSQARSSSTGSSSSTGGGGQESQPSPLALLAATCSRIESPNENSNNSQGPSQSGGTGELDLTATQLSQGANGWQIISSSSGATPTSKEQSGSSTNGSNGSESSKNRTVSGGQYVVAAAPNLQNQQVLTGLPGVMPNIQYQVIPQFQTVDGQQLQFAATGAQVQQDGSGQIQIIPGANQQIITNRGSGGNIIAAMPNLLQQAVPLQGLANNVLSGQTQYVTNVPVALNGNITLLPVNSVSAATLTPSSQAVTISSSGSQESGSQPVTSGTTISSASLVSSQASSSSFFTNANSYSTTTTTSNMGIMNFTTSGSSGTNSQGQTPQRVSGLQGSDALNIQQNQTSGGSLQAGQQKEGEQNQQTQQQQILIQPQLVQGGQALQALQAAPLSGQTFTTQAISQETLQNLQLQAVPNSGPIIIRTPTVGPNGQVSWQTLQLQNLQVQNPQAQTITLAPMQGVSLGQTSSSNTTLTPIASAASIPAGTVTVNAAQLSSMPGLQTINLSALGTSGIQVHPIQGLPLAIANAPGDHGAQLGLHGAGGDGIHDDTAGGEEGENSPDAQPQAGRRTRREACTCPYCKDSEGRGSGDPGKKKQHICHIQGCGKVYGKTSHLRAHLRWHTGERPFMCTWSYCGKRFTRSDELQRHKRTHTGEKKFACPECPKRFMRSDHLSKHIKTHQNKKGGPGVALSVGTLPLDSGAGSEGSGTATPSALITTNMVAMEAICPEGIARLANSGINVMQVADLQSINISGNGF
Signal transducer and activator of transcription 3 (Homo sapiens), sequence (P40763 whole entry, looked up): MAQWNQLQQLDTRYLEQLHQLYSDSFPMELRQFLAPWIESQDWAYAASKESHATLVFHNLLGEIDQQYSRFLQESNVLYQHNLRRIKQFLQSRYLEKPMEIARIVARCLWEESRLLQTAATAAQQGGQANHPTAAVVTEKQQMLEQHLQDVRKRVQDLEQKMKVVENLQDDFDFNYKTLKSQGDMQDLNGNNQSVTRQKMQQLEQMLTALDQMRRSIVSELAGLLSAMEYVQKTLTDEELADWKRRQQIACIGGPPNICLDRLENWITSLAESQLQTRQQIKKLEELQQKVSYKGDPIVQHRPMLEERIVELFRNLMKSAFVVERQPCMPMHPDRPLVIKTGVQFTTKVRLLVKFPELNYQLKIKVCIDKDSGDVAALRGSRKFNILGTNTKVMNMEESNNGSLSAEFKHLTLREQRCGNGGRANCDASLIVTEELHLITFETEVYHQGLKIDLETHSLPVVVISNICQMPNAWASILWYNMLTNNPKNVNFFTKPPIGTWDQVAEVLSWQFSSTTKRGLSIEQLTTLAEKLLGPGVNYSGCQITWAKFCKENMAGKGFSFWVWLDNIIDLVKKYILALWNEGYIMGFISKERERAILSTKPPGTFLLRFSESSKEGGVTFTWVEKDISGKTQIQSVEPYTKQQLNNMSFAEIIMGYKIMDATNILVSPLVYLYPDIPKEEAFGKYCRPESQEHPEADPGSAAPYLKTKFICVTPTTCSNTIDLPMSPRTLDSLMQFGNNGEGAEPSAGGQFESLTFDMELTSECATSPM
Hypoxia-inducible factor 1-alpha (Homo sapiens), sequence (Q16665 whole entry, looked up): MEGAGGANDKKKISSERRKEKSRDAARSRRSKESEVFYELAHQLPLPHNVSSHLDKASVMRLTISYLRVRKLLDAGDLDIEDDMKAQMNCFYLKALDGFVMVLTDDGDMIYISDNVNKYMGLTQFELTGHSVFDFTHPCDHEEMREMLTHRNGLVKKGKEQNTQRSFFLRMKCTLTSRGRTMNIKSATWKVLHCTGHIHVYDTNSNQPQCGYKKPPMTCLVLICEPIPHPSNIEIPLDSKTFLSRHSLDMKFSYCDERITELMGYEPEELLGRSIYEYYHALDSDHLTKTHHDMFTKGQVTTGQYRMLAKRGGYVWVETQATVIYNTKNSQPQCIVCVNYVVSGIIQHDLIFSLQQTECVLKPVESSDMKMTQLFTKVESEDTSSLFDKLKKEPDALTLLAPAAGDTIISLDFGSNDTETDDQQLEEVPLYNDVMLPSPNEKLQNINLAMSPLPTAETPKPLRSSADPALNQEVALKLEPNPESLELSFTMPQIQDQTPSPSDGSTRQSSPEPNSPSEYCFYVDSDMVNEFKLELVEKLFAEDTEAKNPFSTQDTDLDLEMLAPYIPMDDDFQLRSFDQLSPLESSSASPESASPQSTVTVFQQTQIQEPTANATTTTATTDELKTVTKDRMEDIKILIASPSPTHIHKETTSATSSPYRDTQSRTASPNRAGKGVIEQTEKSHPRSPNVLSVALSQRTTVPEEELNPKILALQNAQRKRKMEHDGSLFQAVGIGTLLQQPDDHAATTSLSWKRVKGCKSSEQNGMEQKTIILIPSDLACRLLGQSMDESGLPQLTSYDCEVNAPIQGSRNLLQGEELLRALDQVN

Regarding `CC1=CC(O)CC(C)(C)C1` (stereo not given), the molecule was called inactive in [1], in assay [2], in assay [3], in assay [4], in [5] and in assay [6]. The molecule was called inactive in assay [7], in assay [8], in assay [9], in assay [11], in [12] and in assay [13]. Further, the outcome in [14], in assay [15] and in assay [16] was inactive. Also, in [10], the AC50 was 10.8 µM (active).

Turning to `Cc1cc(O)c(C)c(C)c1O`, the molecule was classed as inactive in [1], in assay [2], in [4], in assay [5], in assay [6] and in assay [7]. The molecule was classed as inactive in assay [8], in assay [17], in assay [12], in [13] and in [16]. Besides, in [10], the AC50 is 9.14 µM (active).

With `O=C(OCc1ccccc1)c1ccccc1O`, the result in assay [1], in assay [2], in assay [4], in [5], in [18] and in assay [6] was inactive. Further, the outcome in [7], in assay [8], in assay [9], in assay [17], in assay [12] and in assay [13] was inactive. Moreover, the molecule was classed as inactive in [15] and in [16]. Besides, the values for the concentration at half-maximal activity (AC50) in [10] and in [14] were 77.9 µM (active) and 128 µM (active), respectively.

Consider `CCCC(O)C(CC)CO` (stereo not given), for which the molecule was classed as inactive in assay [1], in assay [3], in assay [4], in [5], in [18] and in assay [6]. Also, the molecule was classed as inactive in assay [7], in [8], in assay [9], in [11], in assay [17] and in assay [12]. The molecule was classed as inactive in [13], in [14], in assay [15] and in assay [16]. Besides, the AC50 in [10] is 47.6 µM (active).

Regarding `CCO[Si](CC)(OCC)OCC`, the molecule was classed as inactive in assay [1], in assay [3], in [4], in [5], in assay [18] and in [6]. Moreover, the outcome in assay [7], in [8], in [19], in [9], in [17] and in assay [12] was inactive. The molecule was called inactive in assay [13], in assay [14], in assay [15] and in assay [16]. Further, in [10], the concentration at half-maximal activity (AC50) was 2.33 µM (active).

Consider `CC(C)C(=O)c1ccccc1`, for which the molecule was classed as inactive in assay [1], in assay [3], in assay [4], in assay [5], in assay [18] and in assay [6]. Besides, the call in assay [7], in assay [8], in assay [10], in [17], in assay [12] and in assay [14] was inactive. In addition, the molecule was called inactive in assay [15] and in assay [16].

Regarding `COc1ccc(C(C)=O)cc1`, the result in [1], in assay [3], in assay [4], in assay [5], in [18] and in [6] was inactive. Further, the outcome in assay [7], in [8], in assay [19], in assay [9], in assay [10] and in assay [17] was inactive. Further, the molecule was classed as inactive in assay [12], in assay [14] and in assay [16].

For the molecule `CCCCCCCC(=O)N(C)C`, the molecule was classed as inactive in assay [1], in assay [3], in assay [4], in assay [5], in [18] and in assay [7]. For the same molecule, the outcome in assay [8], in assay [19], in [9], in [11], in assay [17] and in [12] was inactive. The call in [13], in [14], in [15] and in assay [16] was inactive. Besides, the AC50 in assay [10] was 42.4 µM (active).

For the molecule `CCCCCCCCCCCCOC(C)=O`, the molecule was classed as inactive in assay [1], in assay [3], in [4], in [5], in [18] and in assay [6]. The molecule was classed as inactive in assay [7], in assay [8], in assay [9], in assay [10], in [17] and in assay [12]. Further, the outcome in [13], in assay [14], in assay [15] and in assay [16] was inactive.

One may read the AC50 as the concentration at which the activity in the assay is half-maximal.
